Assay results from the antibiotic and cytotoxicity screens of Wong et al. (2023).
The campaign covered roughly 39,000 compounds. About 1,500 (3.8%) were called active. The entries come from a sample that favours actives as a whole.

Tested on: HSkMC (human skeletal muscle cells)
Test: cytotoxicity call (relative viability < 0.9)
Settings: 10 µM

| SMILES | cytotoxicity call |
| --- | --- |
| C[C@@H]1CN([C@H](C)CO)C(=O)c2cc(C#Cc3ccccc3F)cnc2O[C@H]1CN(C)C(=O)c1ccc2c(c1)OCO2 | inactive |
| C[C@@H]1CN([C@H](C)CO)C(=O)Cc2cc(NC(=O)Nc3ccc4c(c3)OCO4)ccc2O[C@@H]1CN(C)Cc1ccc(-c2ccccc2)cc1 | active |
| CO[C@H]1O[C@H](CO)[C@@H](OC(=O)Nc2cccc(F)c2)[C@H](OC(=O)Nc2ccccc2-c2ccccc2)[C@@H]1OC(=O)Nc1ccccc1-c1ccccc1 | active |
| COc1cccc(S(=O)(=O)N[C@H]2CC[C@H](CCn3cc(-c4ccccc4OC)nn3)O[C@H]2CO)c1 | inactive |
| COc1ccc(S(=O)(=O)Nc2ccc3c(c2)C(=O)N([C@H](C)CO)C[C@H](C)[C@@H](CN(C)Cc2ccc(-c4ccccc4)cc2)O3)cc1 | inactive |
| C[C@@H]1CN([C@H](C)CO)C(=O)Cc2cc(NC(=O)Cc3ccccc3)ccc2O[C@@H]1CN(C)Cc1ccc(Cl)c(Cl)c1 | active |
| C[C@@H]1CN([C@H](C)CO)C(=O)c2cc(NC(=O)Nc3ccc(C(F)(F)F)cc3)ccc2O[C@@H](C)CCCCO[C@H]1CN(C)Cc1ccc(C(=O)O)cc1 | inactive |
| C[C@H](CO)N1C[C@H](C)[C@@H](CN(C)S(=O)(=O)c2ccc3ccccc3c2)OCc2cn(nn2)CCCC1=O | inactive |
| c1ccc(Cn2c(-c3ccc(OC[C@H](C4CCNCC4)n4c(-c5ccccc5)nc5ccccc54)cc3)nc3ccccc32)cc1 | active |
| Cc1ccc(S(=O)(=O)N[C@@H](Cc2ccccc2)C(=O)NCCCn2cc(C(=O)NO)nn2)cc1 | inactive |
| C[C@@H]1CN([C@@H](C)CO)C(=O)CCCn2cc(nn2)CO[C@@H]1CN(C)S(=O)(=O)c1ccc2c(c1)OCCCO2 | inactive |
| O=C(C[C@@H]1C[C@@H]2c3cc(NC(=O)NC4CCCC4)ccc3O[C@@H]2[C@@H](CO)O1)NCc1ccc(-c2ccccc2)cc1 | inactive |
| Cc1noc(C)c1NC(=O)Nc1ccc2c(c1)CC(=O)N([C@@H](C)CO)C[C@@H](C)[C@@H](CN(C)Cc1ccc(Oc3ccccc3)cc1)O2 | inactive |
| C[C@@H]1CCCCO[C@@H](CN(C)CC2CCCCC2)[C@H](C)CN([C@@H](C)CO)C(=O)c2cc(NC(=O)Nc3ccc(C(F)(F)F)cc3)ccc2O1 | active |
| COc1ccccc1C#Cc1cnc2c(c1)C(=O)N([C@H](C)CO)C[C@H](C)[C@@H](CN(C)C(=O)CC1CC1)O2 | inactive |
| C[C@@H]1CN([C@H](C)CO)C(=O)c2cc(NC(=O)Cn3cnnn3)ccc2O[C@H]1CN(C)CC1CCCCC1 | inactive |
| COc1ccc(S(=O)(=O)N(C)C[C@@H]2OCCCC[C@@H](C)Oc3ccc(NC(=O)Nc4ccccc4)cc3C(=O)N([C@H](C)CO)C[C@H]2C)cc1 | inactive |
| CC(C)c1ccccc1Cc1cc(C(=O)Nc2ccc(S(=O)(=O)c3ccccc3C(C)(C)C)cc2)c(O)c(O)c1O | active |
| C[C@@H]1CN([C@@H](C)CO)C(=O)c2cccc(NC(=O)c3ccc(-c4nccs4)cc3)c2O[C@H]1CN(C)Cc1ccc(Oc2ccccc2)cc1 | inactive |
| C[C@H]1CN([C@@H](C)CO)C(=O)c2cccc(NC(=O)Nc3ccc(F)cc3)c2O[C@H]1CN(C)Cc1ccc(-c2ccccc2)cc1 | inactive |
| COc1cccc(CNC(=O)c2cc3c(c(-c4cccc(-c5cccc(C#N)c5)c4)n2)[C@@H](CCO)N([S@](=O)C(C)(C)C)C3)c1 | inactive |
| Cc1noc(C)c1S(=O)(=O)Nc1ccc2c(c1)C(=O)N([C@@H](C)CO)C[C@@H](C)[C@@H](CN(C)C(=O)Nc1ccc(C(F)(F)F)cc1)OCCCC[C@@H](C)O2 | inactive |
| C[C@@H]1CN([C@@H](C)CO)C(=O)Cc2cc(NC(=O)Nc3ccc(C(F)(F)F)cc3)ccc2O[C@H]1CN(C)Cc1ccc(C(=O)O)cc1 | inactive |
| CS(=O)(=O)N1CC(=O)Nc2ccccc21 | inactive |

| SMILES | cytotoxicity call |
| --- | --- |
| Cc1cccnc1[C@@H](NC(=O)C1CCN(CCOc2ccc(Cl)cc2Cl)CC1)c1ccc(F)cc1 | inactive |
| C[C@H](CO)N1C[C@H](C)[C@H](CN(C)Cc2ccc(Cl)c(Cl)c2)Oc2ccc(NC(=O)Nc3ccc(F)cc3)cc2C1=O | active |
| CN(C)C1CCN(C(=O)c2cnc(-c3noc4cc(-c5ccccc5C(F)(F)F)ccc34)s2)CC1 | inactive |
| C[C@H]1CN([C@@H](C)CO)C(=O)CCCn2cc(nn2)CO[C@H]1CN(C)C(=O)C1CC1 | inactive |
| COc1ccc(NC(=O)N(C)C[C@@H]2Oc3ccc(NS(=O)(=O)c4c(C)noc4C)cc3CC(=O)N([C@@H](C)CO)C[C@H]2C)cc1 | inactive |
| C[C@H]1CN([C@@H](C)CO)S(=O)(=O)c2ccc(C#Cc3cccc(F)c3)cc2O[C@@H]1CN(C)C(=O)CN1CCOCC1 | inactive |
| COc1cc(-c2cc(=O)c3c(s2)N(Cc2ccco2)[C@@H](c2ccc(O)c(OC)c2)CC3=O)ccc1O | inactive |
| O=C(Nc1ccc(F)cc1)N[C@@H]1C[C@@H]2O[C@H](CO)CC[C@@H]2O[C@@H]1CCc1ccc(-c2ccccc2)cc1 | inactive |
| C[C@@H]1CN([C@H](C)CO)C(=O)Cc2cc(NC(=O)C3CC3)ccc2O[C@@H]1CN(C)C(=O)Nc1ccc2c(c1)OCO2 | inactive |
| C[C@H]1CCCCO[C@@H](CN(C)Cc2ccc(C(=O)O)cc2)[C@@H](C)CN([C@@H](C)CO)C(=O)c2cc(NC(=O)NC3CCCCC3)ccc2O1 | inactive |
| C[C@@H]1CCCCO[C@@H](CN(C)S(=O)(=O)c2cccs2)[C@H](C)CN([C@@H](C)CO)C(=O)c2cc(NC(=O)Nc3cccc4ccccc34)ccc2O1 | inactive |
| Cc1noc(C)c1NC(=O)Nc1ccc2c(c1)C(=O)N([C@@H](C)CO)C[C@H](C)[C@H](CN(C)Cc1ccc(C(=O)O)cc1)OCCCC[C@@H](C)O2 | inactive |
| NS(=O)(=O)c1ccc2c(c1)COC2 | inactive |
| COCCOC(=O)N1C(=O)[C@@]2(c3cc(C#Cc4ccc(OC)cc4)ccc31)[C@H](C(=O)N1CCc3cc(OC)c(OC)cc3C1)[C@H]1C(=O)O[C@H](c3ccccc3)[C@H](c3ccccc3)N1[C@@H]2c1ccc(OCCO)cc1 | inactive |
| CC(C)(C)OC(=O)NCCOCCOCCOc1ccc(N(C(=O)CCl)[C@@H](C(=O)NCCc2ccccc2)c2cccs2)cc1Cl | active |
| C[C@H](CO)N1C[C@H](C)[C@@H](CN(C)C(=O)Nc2cccc3ccccc23)Oc2ccc(NC(=O)Nc3ccc4c(c3)OCO4)cc2C1=O | inactive |
| COc1ccc(S(=O)(=O)N(C)C[C@@H]2Oc3ccc(NC(=O)Nc4cccc(C(F)(F)F)c4)cc3CC(=O)N([C@@H](C)CO)C[C@@H]2C)cc1Cl | active |
| COc1ccc2c3c([nH]c2c1)[C@@H](CO)N(C[C@]13CCN(CC1)S(=O)(=O)c1cn(cn1)C)C(=O)Nc1ccc(cc1)F | inactive |
| Cc1noc(C)c1S(=O)(=O)N(C)C[C@H]1Oc2ccc(NC(=O)Cn3cnnn3)cc2C(=O)N([C@@H](C)CO)C[C@H]1C | inactive |
| C[C@@H]1CN([C@H](C)CO)C(=O)c2cc(NC(=O)Cn3cnnn3)ccc2O[C@@H]1CN(C)S(C)(=O)=O | inactive |
| O=C(N[C@@H](c1cccnc1)c1ccc2c(c1)OCO2)C1CCN(CCOc2ccc(Cl)cc2Cl)CC1 | inactive |
| COC(=O)CNC(=O)c1ccccc1 | inactive |
| COc1ccc([Si](C)(C)[C@H]2[C@H](CC(=O)N(CCO)Cc3ccccc3)O[C@@]3(C(=O)N(Cc4cccc(N5CCCCC5=O)c4)c4ccccc43)[C@@H]2C)cc1 | inactive |
| C[C@H](CO)N1C[C@H](C)[C@H](CN(C)C(=O)Nc2cccc3ccccc23)Oc2ccc(NC(=O)Cc3cn(C)c4ccccc34)cc2C1=O | inactive |

| SMILES | cytotoxicity call |
| --- | --- |
| C[C@@H]1CCCCO[C@H](CN(C)Cc2ccc(Cl)c(Cl)c2)[C@@H](C)CN([C@@H](C)CO)C(=O)c2cc(NC(=O)c3ccccc3)ccc2O1 | inactive |
| COCCOC(=O)N1C(=O)[C@@]2(c3cc(C#Cc4ccc(OC)cc4)ccc31)[C@H](c1ccc(O)cc1)N1[C@H](c3ccccc3)[C@H](c3ccccc3)OC(=O)[C@H]1[C@@H]2C(=O)NC[C@H](O)c1ccccc1 | inactive |
| C[C@@H]1CN([C@@H](C)CO)C(=O)Cc2cc(NS(=O)(=O)c3ccccc3)ccc2O[C@@H]1CN(C)Cc1ccc(C(=O)O)cc1 | inactive |
| CC(C)NC(=O)Nc1ccc2c(c1)C(=O)N([C@@H](C)CO)C[C@H](C)[C@@H](CN(C)Cc1ccc3c(c1)OCO3)O2 | inactive |
| C[C@@H]1CN([C@@H](C)CO)C(=O)c2cccc(NC(=O)Nc3ccc(F)cc3)c2O[C@@H]1CN(C)Cc1ccc(-c2ccccc2)cc1 | active |
| O=C(CCCCCCC(=O)Nc1ccc([C@H]2C[C@H](c3ccccc3)O[C@H](c3cccc(Oc4ccccc4)c3)O2)cc1)NO | inactive |
| C[C@H](CO)N1C[C@H](C)[C@@H](CN(C)C(=O)C2CCC2)Oc2cc(C#Cc3ccncc3)ccc2S1(=O)=O | inactive |
| CN(Cc1ccc(/C=C/C(=O)Nc2ccc(-c3ccccc3)cc2N)cc1)CC12CC3CC(CC(C3)C1)C2 | active |
| C[C@@H]1CN([C@H](C)CO)C(=O)Cc2cc(NS(=O)(=O)c3ccc(Cl)cc3)ccc2O[C@@H]1CN(C)Cc1ccc(-c2ccccc2)cc1 | active |
| COc1ccc2c3c([nH]c2c1)[C@@H](CO)N(C[C@]13CN(C1)S(=O)(=O)C)C(=O)C1CCOCC1 | inactive |
| O=C(N[C@H](c1ccc(F)cc1)c1ccc2ccccc2n1)C1CCN(Cc2ccc3ccccc3n2)CC1 | inactive |
| COc1ccc(S(=O)(=O)N(C)C[C@H]2Oc3ccc(NC(=O)Cn4cnnn4)cc3CC(=O)N([C@@H](C)CO)C[C@H]2C)cc1 | inactive |
| C[C@@H]1CCCCO[C@H](CN(C)S(=O)(=O)c2cccs2)[C@H](C)CN([C@H](C)CO)C(=O)c2cc(NS(C)(=O)=O)ccc2O1 | inactive |
| C[C@H](CO)N1C[C@H](C)[C@H](CN(C)Cc2ccc(Cl)c(Cl)c2)Oc2ccc(NC(=O)Nc3ccc(C(F)(F)F)cc3)cc2C1=O | active |
| COc1ccc(S(=O)(=O)Nc2cccc3c2O[C@@H](CN(C)S(=O)(=O)c2cn(C)cn2)[C@H](C)CN([C@H](C)CO)C3=O)cc1 | inactive |
| C[C@@H]1CN([C@H](C)CO)S(=O)(=O)c2ccc(-c3ccc(C(=O)N(C)C)cc3)cc2O[C@H]1CN(C)C(=O)C1CC1 | inactive |
| C[C@@H]1CN([C@H](C)CO)C(=O)c2cc(C#CC3(O)CCCC3)cnc2O[C@@H]1CN(C)C(=O)Cc1ccncc1 | inactive |
| C[C@H]1CN([C@@H](C)CO)C(=O)c2cc(-c3cccnc3)cnc2O[C@@H]1CN(C)Cc1ccc(-c2ccccc2)cc1 | inactive |
| CC(C)CC#Cc1cnc2c(c1)C(=O)N([C@H](C)CO)C[C@H](C)[C@@H](CN(C)C(=O)CN1CCOCC1)O2 | inactive |
| C[C@@H]1CCCCO[C@@H](CN(C)C(=O)Nc2ccc(C(F)(F)F)cc2)[C@H](C)CN([C@H](C)CO)C(=O)c2cc(NS(=O)(=O)c3ccc(Cl)cc3)ccc2O1 | active |
| COc1ccc(S(=O)(=O)Nc2ccc3c(c2)C(=O)N([C@@H](C)CO)C[C@H](C)[C@@H](CN(C)S(=O)(=O)c2cccs2)O3)cc1 | inactive |
| C[C@@H]1CN([C@H](C)CO)C(=O)Cc2cc(NS(=O)(=O)c3cn(C)cn3)ccc2O[C@@H]1CN(C)Cc1ccc(C(=O)O)cc1 | inactive |
